# Test results: the supplement of paper PMC6331611
# ± gives the standard deviation of the averaged measurements. The full ranking holds about 1,600 compounds; the median of “normalized intracellular growth (luminescence, IQM-normalized) in RAW264.7 macrophages” is about 1, and the lowest 2% start at about 0.43. Only a selection was taken, and the lowest values are over-represented in it overall.
# Test system: Salmonella enterica serovar Typhimurium SL1344
# Experiment: normalized intracellular growth (luminescence, IQM-normalized) in RAW264.7 macrophages (fraction of plate interquartile mean); higher = more bacterial growth (less inhibition)
# Conditions: 10 µM
SMILES,normalized intracellular growth (time point: T3 (3 h)),normalized intracellular growth (time point: Tfinal (~6 h))
CCCCC1=NC2(CCCC2)C(=O)N1Cc1ccc(-c2ccccc2-c2nnn[nH]2)cc1,1.06 ± 0.014,1.14 ± 0.22
N=c1ccn2c(n1)O[C@H]1[C@H](O)[C@@H](CO)O[C@H]12,1 ± 0.029,1.16 ± 0.016
O=c1[nH]cnc2c1ncn2[C@@H]1O[C@H](CO)[C@@H](O)[C@H]1O,0.917 ± 0.048,0.976 ± 0.13
C[C@H]1COc2c(C3(N)CC3)c(F)cc3c(=O)c(C(=O)O)cn1c23,1.36 ± 0.11,0.00812 ± 0.0004
CC(=O)Nc1ccc(C(=O)O)cc1,1.06 ± 0.055,0.967 ± 0.1
C=C[C@H]1CN2CC[C@H]1C[C@H]2[C@H](O)c1ccnc2ccc(OC)cc12,0.978 ± 0.042,0.953 ± 0.058
COC(=O)N/N=C/c1c[n+]([O-])c2ccccc2[n+]1[O-],0.957 ± 0.032,0.309 ± 0.16
NCC(O)CC(=O)O (stereo not given),0.966 ± 0.067,1.03 ± 0.12
S=C1SCN(Cc2ccccc2)CN1Cc1ccccc1,1.01 ± 0.087,0.779 ± 0.14
O=C(OOC(=O)c1ccccc1)c1ccccc1,1 ± 0.017,1.05 ± 0.037
CN1CCN(c2cc3c(cc2F)c(=O)c(C(=O)O)cn3-c2ccc(F)cc2)CC1,0.634 ± 0.14,0.982 ± 0.093
C[C@@H]1CC2C3C[C@H](F)C4=CC(=O)C=C[C@]4(C)[C@@]3(F)[C@@H](O)C[C@]2(C)[C@@]1(O)C(=O)COC(=O)C(C)(C)C (stereo not given in full),0.961 ± 0.055,0.888 ± 0.12
COc1ccc(C(=O)c2ccccc2O)c(O)c1,1 ± 0.047,1.24 ± 0.031
C=CC1=C(C(=O)O)N2C(=O)[C@@H](NC(=O)/C(=N\O)c3csc(N)n3)[C@H]2SC1,0.973 ± 0.034,0.0262 ± 0.0031
C[C@]12C=CC(=O)C=C1CC[C@@H]1[C@@H]2[C@@H](O)C[C@@]2(C)[C@H]1CC[C@]2(O)C(=O)CO,0.8 ± 0.15,0.888 ± 0.078
CO/N=C(\C(=O)N[C@@H]1C(=O)N2C(C(=O)O)=C(CSc3nnnn3C)CS[C@H]12)c1csc(N)n1,0.987 ± 0.052,0.935 ± 0.032
CC1(C)OC(=O)C(OCC2CC2)=C1c1ccc(S(C)(=O)=O)cc1,1.15 ± 0.017,1.2 ± 0.13
O=C(O)/C=C/C(=O)O,1.14 ± 0.1,1.03 ± 0.16
CCCc1nc(C)c2c(O)nc(-c3cc(S(=O)(=O)N4CCN(CC)CC4)ccc3OCC)nn12,0.997 ± 0.027,0.899 ± 0.1
Nc1ccc(S(=O)(=O)O)cc1.Nc1ccc(S(=O)(=O)O)cc1.[Zn],1.01 ± 0.047,1.15 ± 0.099
